Laboratory results reported in ChEMBL document CHEMBL3988442, “University of Dundee, Small-Polar-MMV Screening Library” (2021).
For some of these results: Results with a measured potency or affinity are listed apart.

Experiments:
Design in all cases: scale not given: direction of the effect not stated beside the values
[1] = target: Protein translocase subunit SecA (Escherichia coli (strain K12)) (UniProt P10408); experiment: Assay to Identify E. coli SecA ATPase Inhibitors; type: functional; conditions: 30 µM
Protein translocase subunit SecA (Escherichia coli (strain K12)), sequence (P10408 whole entry): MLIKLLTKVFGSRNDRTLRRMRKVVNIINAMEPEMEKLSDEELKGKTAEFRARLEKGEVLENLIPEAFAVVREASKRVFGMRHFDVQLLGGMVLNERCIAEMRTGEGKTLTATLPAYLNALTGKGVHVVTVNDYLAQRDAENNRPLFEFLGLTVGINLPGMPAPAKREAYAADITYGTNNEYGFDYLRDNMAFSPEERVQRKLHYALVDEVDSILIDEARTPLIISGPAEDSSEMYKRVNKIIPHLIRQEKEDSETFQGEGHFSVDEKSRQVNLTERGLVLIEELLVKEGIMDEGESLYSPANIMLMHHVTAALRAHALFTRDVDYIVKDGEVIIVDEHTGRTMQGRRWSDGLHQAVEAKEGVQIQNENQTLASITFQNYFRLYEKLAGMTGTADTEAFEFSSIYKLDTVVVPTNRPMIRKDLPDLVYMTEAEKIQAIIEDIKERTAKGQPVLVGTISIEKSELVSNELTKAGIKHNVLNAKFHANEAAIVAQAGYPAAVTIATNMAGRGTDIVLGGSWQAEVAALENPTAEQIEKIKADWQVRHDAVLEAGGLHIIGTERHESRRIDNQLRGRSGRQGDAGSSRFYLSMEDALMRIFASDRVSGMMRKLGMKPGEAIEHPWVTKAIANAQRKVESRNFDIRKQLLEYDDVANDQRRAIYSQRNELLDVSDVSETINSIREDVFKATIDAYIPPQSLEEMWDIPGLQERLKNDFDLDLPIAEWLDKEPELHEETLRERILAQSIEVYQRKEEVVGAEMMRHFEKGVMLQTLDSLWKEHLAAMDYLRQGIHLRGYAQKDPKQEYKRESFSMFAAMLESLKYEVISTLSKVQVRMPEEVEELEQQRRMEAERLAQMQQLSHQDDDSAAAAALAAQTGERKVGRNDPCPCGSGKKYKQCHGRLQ

[2] = target: T1, Ubiquitin-activating enzyme e1, putative (Leishmania donovani (strain BPK282A1)) (UniProt E9BSI1); experiment: Leishmania donovani Ubiquitin Activating Enzyme (LdE1); type: functional; conditions: 30 µM
T1 sequence (whole entry): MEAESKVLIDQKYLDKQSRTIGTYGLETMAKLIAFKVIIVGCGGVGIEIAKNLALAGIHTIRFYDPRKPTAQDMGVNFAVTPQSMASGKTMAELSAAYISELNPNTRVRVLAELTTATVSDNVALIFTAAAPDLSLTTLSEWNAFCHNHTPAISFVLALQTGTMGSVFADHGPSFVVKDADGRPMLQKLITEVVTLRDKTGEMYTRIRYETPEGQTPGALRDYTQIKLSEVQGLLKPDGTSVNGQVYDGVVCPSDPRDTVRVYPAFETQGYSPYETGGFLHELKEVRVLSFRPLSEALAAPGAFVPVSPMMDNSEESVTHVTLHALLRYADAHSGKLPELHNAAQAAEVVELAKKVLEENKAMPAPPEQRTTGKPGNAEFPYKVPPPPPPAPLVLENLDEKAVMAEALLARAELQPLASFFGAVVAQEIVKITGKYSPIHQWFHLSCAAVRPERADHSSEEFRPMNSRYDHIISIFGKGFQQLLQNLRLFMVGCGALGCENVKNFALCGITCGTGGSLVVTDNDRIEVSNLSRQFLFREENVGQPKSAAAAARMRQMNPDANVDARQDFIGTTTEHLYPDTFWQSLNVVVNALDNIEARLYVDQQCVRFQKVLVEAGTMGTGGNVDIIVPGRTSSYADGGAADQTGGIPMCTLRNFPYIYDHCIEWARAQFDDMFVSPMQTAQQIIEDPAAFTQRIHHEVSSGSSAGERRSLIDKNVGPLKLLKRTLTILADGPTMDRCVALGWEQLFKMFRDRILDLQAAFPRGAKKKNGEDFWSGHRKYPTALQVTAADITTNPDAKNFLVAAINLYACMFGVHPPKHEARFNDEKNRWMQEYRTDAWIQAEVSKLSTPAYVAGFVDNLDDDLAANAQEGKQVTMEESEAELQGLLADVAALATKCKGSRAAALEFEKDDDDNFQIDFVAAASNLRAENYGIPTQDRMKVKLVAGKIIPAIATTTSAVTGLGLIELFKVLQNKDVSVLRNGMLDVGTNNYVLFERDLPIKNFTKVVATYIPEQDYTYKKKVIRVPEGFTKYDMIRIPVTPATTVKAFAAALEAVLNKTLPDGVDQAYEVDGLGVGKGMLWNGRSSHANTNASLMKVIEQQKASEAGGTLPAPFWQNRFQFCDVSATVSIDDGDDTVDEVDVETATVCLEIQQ

[3] = target: AMP-activated protein kinase, AMPK (Homo sapiens) (UniProt P54646+O43741+P54619+Q9UGJ0+Q9Y478+Q13131+Q9UGI9); experiment: AMP-dependent Kinase enzyme assay. An in vitro enzyme assay that detects ADP turnover that is directly proportional to AMPK activity. This uses naive AMPK that is activated during the assay with MK-8722; type: functional; conditions: 30 µM
[4] = target: Sialic acid-binding Ig-like lectin 9 (Homo sapiens) (UniProt Q9Y336); experiment: Hs-Siglec9 ALPHAscreen SOP 20170721; conditions: 10 µM
Sialic acid-binding Ig-like lectin 9 (Homo sapiens), sequence (Q9Y336 whole entry): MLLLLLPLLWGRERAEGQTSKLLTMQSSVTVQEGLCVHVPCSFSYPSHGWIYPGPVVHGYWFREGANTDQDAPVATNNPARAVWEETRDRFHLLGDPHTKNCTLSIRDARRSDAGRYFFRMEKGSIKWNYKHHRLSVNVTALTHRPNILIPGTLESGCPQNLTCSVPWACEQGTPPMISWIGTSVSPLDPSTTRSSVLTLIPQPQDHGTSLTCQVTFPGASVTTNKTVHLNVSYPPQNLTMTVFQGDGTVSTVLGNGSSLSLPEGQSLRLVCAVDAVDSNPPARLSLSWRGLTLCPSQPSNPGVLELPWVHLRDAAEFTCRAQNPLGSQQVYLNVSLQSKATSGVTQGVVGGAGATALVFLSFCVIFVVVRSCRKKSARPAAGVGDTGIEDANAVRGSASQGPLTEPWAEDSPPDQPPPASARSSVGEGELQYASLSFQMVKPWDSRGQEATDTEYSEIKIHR

Trypanosoma cruzi = experiment: Trypanosoma cruzi phosphomannomutase and mannose-1-phosphate guanylyltransferase assay; type: functional; conditions: 10 µM
[5] = target: T2, Arginase-2, mitochondrial (Homo sapiens) (UniProt P78540); experiment: in vitro enzyme assay to detect the production of urea directly proportional to the activity of Arginase II; type: functional; conditions: 33.3 µM; note: in the data most compounds retested in dose-response had high values
T2 sequence (whole entry): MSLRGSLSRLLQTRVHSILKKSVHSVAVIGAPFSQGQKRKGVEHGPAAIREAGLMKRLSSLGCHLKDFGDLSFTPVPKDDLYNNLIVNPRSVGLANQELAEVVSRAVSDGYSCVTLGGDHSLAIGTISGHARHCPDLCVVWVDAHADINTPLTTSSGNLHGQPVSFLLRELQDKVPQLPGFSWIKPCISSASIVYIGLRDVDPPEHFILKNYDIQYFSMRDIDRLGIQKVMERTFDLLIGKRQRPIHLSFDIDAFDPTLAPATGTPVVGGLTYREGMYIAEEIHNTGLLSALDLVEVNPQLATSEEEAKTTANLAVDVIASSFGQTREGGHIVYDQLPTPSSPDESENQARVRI

[6] = target: T3, Proteasome subunit beta (Trypanosoma cruzi) (UniProt O96673); experiment: Trypanosoma cruzi proteasome chymotrypsin-like activity (TcProtChymo) assay.; note: in the data most compounds retested in dose-response had high values; type: functional; conditions: 9.37 µM
T3 sequence (whole entry): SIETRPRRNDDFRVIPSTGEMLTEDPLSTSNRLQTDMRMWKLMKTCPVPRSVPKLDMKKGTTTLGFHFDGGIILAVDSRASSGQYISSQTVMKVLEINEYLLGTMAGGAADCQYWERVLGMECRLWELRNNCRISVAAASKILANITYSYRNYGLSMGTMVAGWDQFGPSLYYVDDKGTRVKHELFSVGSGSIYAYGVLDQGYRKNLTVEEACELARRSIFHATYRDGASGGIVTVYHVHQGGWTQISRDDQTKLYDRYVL

Homo sapiens = organism: Homo sapiens; experiment: To identify inhibition of the IFN signalling (Jak-Stat) pathway via expression of an eGFP reporter gene under the control of an IFN-stimulated response element (ISRE) containing MxA promoter.; type: functional; conditions: 30 µM
[7] = target: T4, Tyrosyl-tRNA synthetase, putative (Trypanosoma cruzi (strain CL Brener)) (UniProt Q4DSP6); experiment: Trypanosoma cruzi tyrosyl tRNA synthetase (TcYRS) _High Tyrosine SOP; type: functional; conditions: 30 µM; note: in the data most compounds retested in dose-response had high values
T4 sequence (whole entry): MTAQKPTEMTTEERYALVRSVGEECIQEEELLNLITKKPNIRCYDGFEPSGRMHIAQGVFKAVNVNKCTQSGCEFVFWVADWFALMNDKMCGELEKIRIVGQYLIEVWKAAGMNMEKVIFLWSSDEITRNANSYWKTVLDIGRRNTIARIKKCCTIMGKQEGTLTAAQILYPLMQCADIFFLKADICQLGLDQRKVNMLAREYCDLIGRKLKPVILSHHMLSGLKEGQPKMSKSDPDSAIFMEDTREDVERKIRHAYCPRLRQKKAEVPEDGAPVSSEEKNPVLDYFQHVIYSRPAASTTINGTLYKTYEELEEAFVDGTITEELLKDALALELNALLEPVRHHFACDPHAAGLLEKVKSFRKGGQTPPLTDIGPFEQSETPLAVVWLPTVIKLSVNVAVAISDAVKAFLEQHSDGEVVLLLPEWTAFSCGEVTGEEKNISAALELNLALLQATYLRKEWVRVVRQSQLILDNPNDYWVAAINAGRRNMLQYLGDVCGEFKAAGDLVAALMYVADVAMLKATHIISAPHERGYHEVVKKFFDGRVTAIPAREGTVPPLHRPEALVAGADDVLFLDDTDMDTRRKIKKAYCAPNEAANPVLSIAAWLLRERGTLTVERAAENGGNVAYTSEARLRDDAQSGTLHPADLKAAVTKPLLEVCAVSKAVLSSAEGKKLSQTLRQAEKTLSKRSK

[8] = target: T4, Tyrosyl-tRNA synthetase, putative (Trypanosoma cruzi (strain CL Brener)); experiment: Trypanosoma cruzi tyrosyl tRNA synthetase (TcYRS) SOP; type: functional; conditions: 30 µM
[9] = target: Chromo domain-containing protein 1 (Saccharomyces cerevisiae (strain ATCC 204508 / S288c) (Baker's yeast)) (UniProt P32657); experiment: ScCHD-1 Enzyme Inhibition Assay; type: functional; conditions: 30 µM; note: in the data most compounds retested in dose-response had high values
Chromo domain-containing protein 1 (Saccharomyces cerevisiae (strain ATCC 204508 / S288c) (Baker's yeast)), sequence (P32657 whole entry, the tested form may be a part): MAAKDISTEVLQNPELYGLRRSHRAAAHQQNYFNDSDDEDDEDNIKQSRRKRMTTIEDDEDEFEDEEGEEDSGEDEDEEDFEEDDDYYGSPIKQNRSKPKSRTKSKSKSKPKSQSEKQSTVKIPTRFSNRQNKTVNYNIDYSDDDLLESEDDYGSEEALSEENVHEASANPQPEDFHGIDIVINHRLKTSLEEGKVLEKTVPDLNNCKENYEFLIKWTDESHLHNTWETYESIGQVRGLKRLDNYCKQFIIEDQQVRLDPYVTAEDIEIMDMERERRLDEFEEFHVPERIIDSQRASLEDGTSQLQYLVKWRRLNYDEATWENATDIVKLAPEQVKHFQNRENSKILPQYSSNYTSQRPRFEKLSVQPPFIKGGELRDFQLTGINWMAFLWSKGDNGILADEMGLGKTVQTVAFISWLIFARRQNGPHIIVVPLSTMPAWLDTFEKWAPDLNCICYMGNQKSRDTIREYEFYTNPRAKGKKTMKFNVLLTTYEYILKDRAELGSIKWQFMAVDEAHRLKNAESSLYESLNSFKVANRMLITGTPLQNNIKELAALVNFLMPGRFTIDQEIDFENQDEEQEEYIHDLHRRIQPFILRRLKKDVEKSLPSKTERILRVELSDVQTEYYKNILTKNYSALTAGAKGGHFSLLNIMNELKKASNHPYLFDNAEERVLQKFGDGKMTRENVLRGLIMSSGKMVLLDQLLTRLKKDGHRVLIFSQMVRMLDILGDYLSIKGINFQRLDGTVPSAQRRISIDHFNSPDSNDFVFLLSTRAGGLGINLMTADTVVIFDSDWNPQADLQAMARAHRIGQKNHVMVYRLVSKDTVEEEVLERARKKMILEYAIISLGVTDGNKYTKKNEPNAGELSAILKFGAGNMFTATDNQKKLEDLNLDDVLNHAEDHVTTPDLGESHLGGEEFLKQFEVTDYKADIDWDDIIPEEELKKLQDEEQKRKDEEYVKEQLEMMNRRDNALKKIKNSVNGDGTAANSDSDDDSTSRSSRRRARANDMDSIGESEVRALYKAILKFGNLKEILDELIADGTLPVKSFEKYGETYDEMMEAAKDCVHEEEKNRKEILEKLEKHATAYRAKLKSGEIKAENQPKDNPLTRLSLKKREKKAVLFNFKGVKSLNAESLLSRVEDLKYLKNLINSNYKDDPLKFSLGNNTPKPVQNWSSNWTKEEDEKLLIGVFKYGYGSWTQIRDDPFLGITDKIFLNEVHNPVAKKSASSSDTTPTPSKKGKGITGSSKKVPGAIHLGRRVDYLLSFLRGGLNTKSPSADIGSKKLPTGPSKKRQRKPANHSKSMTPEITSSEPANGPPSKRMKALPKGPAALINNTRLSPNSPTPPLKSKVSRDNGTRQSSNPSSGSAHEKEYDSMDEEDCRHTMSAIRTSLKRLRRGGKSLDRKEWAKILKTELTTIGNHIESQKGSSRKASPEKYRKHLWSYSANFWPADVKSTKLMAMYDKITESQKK

SMILES | Percent Effect [1] [%] | Percent Effect [2] [%] | Percent Effect [3] [%] | Percent Effect [4] [%] | Percent Effect (Trypanosoma cruzi) [%] | Percent Effect [5] [%] | Percent Effect [6] [%] | Percent Effect (Homo sapiens) [%] | Percent Effect [7] [%] | Percent Effect [8] [%] | Percent Effect [9] [%]
CCN1CCC2(CC1)CC(NC(=O)NC)c1cc(C)ccc12 (stereo not drawn) | -3.84 | 13.3 | 6.34 | 6.37 | 5.21 | -56.5 | 10.9 | -24.6 | 4.17 | 7.5 | -5.82
CCOC1CCCN(C(=O)c2cnc3c(cnn3C3CCCC3)c2)C1 (stereo not drawn) | -4.83 | 0 | 2.09 | 0.582 | -2.93 | -2.66 | -2.38 | 24.1 | 1.48 | -8.86 | -4.24
c1cncc(COCc2nnc3n2CCN(Cc2ccoc2)C3)c1 | -1.23 | 18.2 | 3.03 | 9.78 | 5.21 | -8.28 | 21 | 8.47 | 6.45 | 16.1 | 0.555
O=C(NCC(Cc1cccc(F)c1)N1CCCC1=O)c1ccccc1 (stereo not drawn) | -6.41 | -5.48 | 27.6 | -11 | -5.68 | 0 | 13.1 | 6.32 | 1.07 | 5 | -2.23
CCc1nc(C2CCCN2Cc2nccn2Cc2ccccc2)no1 (stereo not drawn) | -0.608 | 0 | 1.64 | 13.2 | 2.25 | 0.21 | 9.13 | 10.5 | 2.86 | 2.35 | 4.26
Cc1ccc2cc(CNCCCO)c(=O)[nH]c2c1 | 2.35 | 9.46 | 7.11 | -4.27 | -5.34 | 4.41 | 5.15 | 8.44 | 1.07 | 9.09 | -13.8
Cc1ccc(CN2CCc3ncnc(C4CCOC4)c3CC2)s1 (stereo not drawn) | 1.24 | 10.7 | 1.52 | 6.88 | -2.51 | -41.4 | 5.98 | 18.1 | 5.21 | 25 | -6.72
COc1cc2nc3n(c(=O)c2cc1OC)CCN(C)CC3 | -7.78 | 1.35 | 11.9 | 1.61 | -3.56 | -3.48 | 0.312 | 0.926 | 2.15 | 3.9 | -5.62
